Experimental findings from PubChem BioAssay are described below.

Active and inactive are the calls of the source.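 The calls were made as follows: active = thallium flux through the channel raised or lowered by more than 3 SD from vehicle-only wells, actives on both sides; inactive = the rest.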

For one assay, the system named is F380Y. Nature of the assay: BK channel mutant inhibitors and activators – cell-based, U2OS BacMam, thallium flux, beta subunits, selectivity assay, profiling panel (AID 1259406).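 Also: initial slope of Thallos dye fluorescence rise after thallium is added; log ratio against the mean of 0.3% DMSO vehicle wells on the same plate.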 As to conditions: U2OS BacMam BK variants, at 30 µM.
`Brc1c(NC2=NCCN2)ccc2nccnc12`: the log fold change Tl+ flux was -0.0564 (inactive). In the case of `COc1cc(C)c(Cc2cnc(N)nc2N)cc1OC`, the log fold change Tl+ flux is 0.0111 (inactive). As for `O=C(NCCN1CCOCC1)c1ccc(Cl)cc1`, the log fold change Tl+ flux is -0.0393 (inactive). Consider `CN(C)CC[C@@H](c1ccc(Br)cc1)c1ccccn1`, for which the log fold change Tl+ flux is 0.102 (inactive). For the molecule `CN1CCC(=C2c3ccccc3CCc3sccc32)CC1`, the log fold change Tl+ flux is -0.0249 (inactive). `C#C[C@]1(O)CC[C@H]2[C@@H]3CCc4cc(O)ccc4[C@H]3CC[C@@]21C`: the log fold change Tl+ flux is 0.0259 (inactive).

For a further assay, the system named is F380Y/beta1. The assay is described as above. Particulars: U2OS BacMam BK variants, at 30 µM.
On to `O=C(c1ccc(F)cc1)C1CCN(CCn2c(=S)[nH]c3ccccc3c2=O)CC1`, for which the log fold change Tl+ flux was 0.00744 (inactive). Consider `Cc1nc2ccc(CN(C)c3ccc(C(=O)N[C@@H](CCC(=O)O)C(=O)O)s3)cc2c(=O)[nH]1`, for which the log fold change Tl+ flux is -0.0237 (inactive). With `C[C@]12C[C@H](O)[C@H]3[C@@H](CCC4=CC(=O)CC[C@@]43C)[C@@H]1CC[C@@H]2C(=O)CO`, the log fold change Tl+ flux is 0.0921 (inactive).

Turning to `CNCC(O)c1ccc(O)c(O)c1` (configuration not stated), the log fold change Tl+ flux is -0.0248 (inactive).

For the molecule `CCN(CC)CC1CCCCN1CC(=O)N1c2ccccc2C(=O)Nc2cccnc21` (configuration not stated), the log fold change Tl+ flux is 0.0276 (inactive).

As to `CCOc1cc(N)c(Cl)cc1C(=O)NCC1CN(Cc2ccc(F)cc2)CCO1` (configuration not stated), the log fold change Tl+ flux was 0.0819 (inactive).

Consider `CN1CCN(C2=Nc3cc(F)ccc3Cc3ccccc32)CC1`, for which the log fold change Tl+ flux is 0.0457 (inactive).

`Cn1c(NCCN(CCO)CCCc2ccc([N+](=O)[O-])cc2)cc(=O)n(C)c1=O`: the log fold change Tl+ flux is -0.0554 (inactive). With `Cc1c(O)cccc1C(=O)N[C@@H](CSc1ccccc1)[C@H](O)CN1C[C@H]2CCCC[C@H]2C[C@H]1C(=O)NC(C)(C)C`, the log fold change Tl+ flux was 0.0513 (inactive). `Cc1[nH]cnc1CN1CCc2c(c3ccccc3n2C)C1=O`: the log fold change Tl+ flux is 0.0327 (inactive). The same measure, in the same setting: then `Nc1nc(F)nc2c1ncn2[C@@H]1O[C@H](CO)[C@@H](O)[C@@H]1O`, with -0.00658 (inactive); and `COCc1c(C(C)C)nc(C(C)C)c(/C=C/[C@@H](O)C[C@@H](O)CC(=O)O)c1-c1ccc(F)cc1`, with 0.473 (active); and `Brc1c(NC2=NCCN2)ccc2nccnc12`, with 0.00839 (inactive). `COc1cc(C)c(Cc2cnc(N)nc2N)cc1OC`: the log fold change Tl+ flux is 0.0334 (inactive). Regarding `O=C(NCCN1CCOCC1)c1ccc(Cl)cc1`, the log fold change Tl+ flux is -0.0206 (inactive).

For `CN(C)CC[C@@H](c1ccc(Br)cc1)c1ccccn1`, the log fold change Tl+ flux was 0.0384 (inactive).
